Records with an inconclusive call do not appear. A number with no mark means an inactive call. Calls of active or inactive are those of the source. Calls follow the shape of the dose curve; as a rule, active = well fitted cell-killing curve with a large enough effect in the repeat runs; inconclusive = weak or mixed curves, or effect the other way; inactive = flat fitted curve, though single readings scatter.
test: cAMP Responsive Elements (CRE) small molecule antagonists, cell-based qHTS assay: qHTS cell viability counter screen (AID 2060913); settings: CRE-bla HEK293T viability, CellTiter-Glo luminescence, 5 h; series mostly up to 92.4 µM; viability change, negative = cytotoxic: at the top concentration; also: nearly all actives have a fitted effect of over 40% in size
How it was run: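 Cytotoxicity read in the same wells as the CRE-bla HEK293T antagonist assay: after 3 h compound with 0.25 uM NKH477 final and 2 h beta-lactamase substrate, CellTiter-Glo luminescence measured.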
% is scaled to controls: 0 for no effect and ±100 for the full control effect.

Row | Compound | viability change, negative = cytotoxic | Potency
1 | CCCCCCC(C)Nc1ccc(Nc2ccccc2)cc1 (stereo not given) | -3.84% | –
2 | CC(=O)NCc1c(I)c(NC(C)=O)c(I)c(C(=O)O)c1I | 16% [at 42.5 µM] | –
3 | FC(F)(F)C(F)(F)C(F)(F)C(F)(F)C(F)(F)C(F)(F)C(F)(F)C(F)(F)C(F)(F)C(F)(F)F | 10.4% [at 8.39 µM] | –
4 | Nc1nc2ncc(CNc3ccc(C(=O)N[C@@H](CCC(=O)O)C(=O)O)cc3)nc2c(=O)[nH]1 | – | inactive
5 | CCOC(=O)C1CC(=O)C(=C(O)C2CC2)C(=O)C1 (stereo not given) | -2.19% | –
6 | C1CCN2C[C@@H]3C[C@@H](CN4CCCC[C@@H]34)[C@H]2C1 | 1.32% [at 42.5 µM] | –
7 | CCCCCCCCCCCCCC(=O)OCC(O)CO (stereo not given) | 0.25% | –
8 | O=c1c(-c2ccc(O)cc2)coc2cc(O)cc(O)c12 | – | inactive
9 | CC(=O)CC(C)(C)O | – | inactive
10 | CC(C)CCO | -8.87% | –
11 | O=C1CCCCCCCCCCCCCCO1 | 3.21% | –
12 | C=CC(=O)Nc1cc2c(Nc3ccc(F)c(Cl)c3)ncnc2cc1OCCCN1CCOCC1 | 14% [at 42.5 µM] | –
13 | CC(C)(C)OC(=O)c1cccc(N)c1 | 14.3% | –
14 | CN(C)C(=O)NC1(c2ccccc2)CCN(CCC[C@]2(c3ccc(Cl)c(Cl)c3)CCCN(C(=O)c3ccccc3)C2)CC1 | -0.11% [at 18.9 µM] | –
15 | CCCOc1ccc(C(=O)OCCN(CC)CC)cc1N | -0.615% [at 42.5 µM] | –
16 | CCOC(CN1CCN(CC(C)C(=O)c2ccccc2)CC1)c1ccccc1 (stereo not given) | 1.27% [at 18.9 µM] | –
17 | O=C(Cl)c1cc(Cl)cc(Cl)c1 | 5.4% | –
18 | Nc1cc(C(F)(F)F)ccc1S | -12.4% [at 42.5 µM] | –
19 | C=CCN1C[C@H](C(=O)N(CCCN(C)C)C(=O)NCC)C[C@@H]2c3cccc4[nH]cc(c34)C[C@H]21 | -0.554% [at 42.5 µM] | –
20 | CC1=CP(=O)(c2ccccc2)CC1 (stereo not given) | -7.26% | –

Row | Compound | viability change, negative = cytotoxic | Potency
21 | CCC(Cc1c(I)cc(I)c(N)c1I)C(=O)O (stereo not given) | – | inactive
22 | C[Si](C)(C)O[Si](C)(C)O[Si](C)(C)C | 0.289% | –
23 | COc1ccc(-c2nc3ccc(C4=NNC(=O)CC4C)cc3[nH]2)cc1 (stereo not given) | -5.35% [at 42.5 µM] | –
24 | CC(C)(C)c1cc(O)c(C(C)(C)C)cc1O | 3.29% | –
25 | CC(C(=O)O)c1ccc(-c2ccccc2)c(F)c1 (stereo not given) | -5.31% | –
26 | CC(O)COc1ccccc1 (stereo not given) | – | inactive
27 | CCCCCCCCCCCCOCCO | – | inactive
28 | NC(=S)N/N=C/c1cccnc1 | 2.93% [at 42.5 µM] | –
29 | CNC1(C)C2CCC(C2)C1(C)C (stereo not given) | -0.314% [at 42.5 µM] | –
30 | c1ccc(CC2=NCCN2)cc1 | 4.72% [at 42.5 µM] | –
31 | CCCCS(=O)(=O)N[C@@H](Cc1ccc(OCCCCC2CCNCC2)cc1)C(=O)O | 10.2% [at 42.5 µM] | –
32 | NC(N)=NC(N)=NCCc1ccccc1 | – | inactive
33 | O=C(Nc1ccc(C(=O)O)c(O)c1)c1ccccc1 | 2.36% [at 42.5 µM] | –
34 | c1ccc2sc(SN(C3CCCCC3)C3CCCCC3)nc2c1 | 4.04% | –
35 | Cc1c(OCC(F)(F)F)ccnc1CS(=O)c1nc2ccccc2[nH]1 (stereo not given) | – | inactive
36 | O=C(O)c1ccccc1-c1ccc(C(F)(F)F)cc1 | 0.598% [at 42.5 µM] | –
37 | CN1C(=O)CC(C)(c2ccccc2)C1=O (stereo not given) | 5.94% [at 42.5 µM] | –
38 | Cc1cc(-n2nc3ccc(Cl)cc3n2)c(O)c(C(C)(C)C)c1 | 0.669% [at 42.5 µM] | –
39 | COC(=O)CCCCC(=O)O | 9.02% | –
40 | CC/C=C\CCCCO | 2.73% | –

test: cAMP Responsive Elements (CRE) small molecule agonists, cell-based qHTS assay: qHTS cell viability counter screen (AID 2060914); settings: CRE-bla HEK293T viability, CellTiter-Glo luminescence, 5 h; series mostly up to 92.4 µM; activity change, negative = cytotoxicity: at the top concentration; also: nearly all actives have a fitted effect of over 50% in size
How it was run: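 Luminescence read-out (CellTiter-Glo, 30 min RT) of ATP-based viability in CRE-bla HEK 293T cells, run in the same wells as the β-lactamase reporter assay after 3 h compound treatment at 37 °C.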

Row | Compound | activity change, negative = cytotoxicity | Potency
41 | CCCCCCC(C)Nc1ccc(Nc2ccccc2)cc1 (stereo not given) | -18.1% | –
42 | CC(=O)NCc1c(I)c(NC(C)=O)c(I)c(C(=O)O)c1I | 2.19% [at 42.5 µM] | –
43 | FC(F)(F)C(F)(F)C(F)(F)C(F)(F)C(F)(F)C(F)(F)C(F)(F)C(F)(F)C(F)(F)C(F)(F)F | -0.902% [at 8.39 µM] | –
44 | Nc1nc2ncc(CNc3ccc(C(=O)N[C@@H](CCC(=O)O)C(=O)O)cc3)nc2c(=O)[nH]1 | – | inactive
45 | CCOC(=O)C1CC(=O)C(=C(O)C2CC2)C(=O)C1 (stereo not given) | 13.3% | –
46 | C1CCN2C[C@@H]3C[C@@H](CN4CCCC[C@@H]34)[C@H]2C1 | 9.09% [at 42.5 µM] | –
47 | CCCCCCCCCCCCCC(=O)OCC(O)CO (stereo not given) | 7.33% | –
48 | O=c1c(-c2ccc(O)cc2)coc2cc(O)cc(O)c12 | – | inactive
49 | CC(=O)CC(C)(C)O | – | inactive
50 | CC(C)CCO | 10.3% | –
51 | O=C1CCCCCCCCCCCCCCO1 | 2.64% | –
52 | C=CC(=O)Nc1cc2c(Nc3ccc(F)c(Cl)c3)ncnc2cc1OCCCN1CCOCC1 | 6.01% [at 42.5 µM] | –
53 | CC(C)(C)OC(=O)c1cccc(N)c1 | 1.92% | –
54 | CN(C)C(=O)NC1(c2ccccc2)CCN(CCC[C@]2(c3ccc(Cl)c(Cl)c3)CCCN(C(=O)c3ccccc3)C2)CC1 | -0.87% [at 18.9 µM] | –
55 | CCCOc1ccc(C(=O)OCCN(CC)CC)cc1N | 3.16% [at 42.5 µM] | –
56 | CCOC(CN1CCN(CC(C)C(=O)c2ccccc2)CC1)c1ccccc1 (stereo not given) | -1.12% [at 18.9 µM] | –
57 | O=C(Cl)c1cc(Cl)cc(Cl)c1 | 4.73% | –
58 | Nc1cc(C(F)(F)F)ccc1S | -27.3% [at 42.5 µM] | –
59 | C=CCN1C[C@H](C(=O)N(CCCN(C)C)C(=O)NCC)C[C@@H]2c3cccc4[nH]cc(c34)C[C@H]21 | -8.76% [at 42.5 µM] | –
60 | CC1=CP(=O)(c2ccccc2)CC1 (stereo not given) | 3.55% | –

Row | Compound | activity change, negative = cytotoxicity | Potency
61 | CCC(Cc1c(I)cc(I)c(N)c1I)C(=O)O (stereo not given) | – | inactive
62 | C[Si](C)(C)O[Si](C)(C)O[Si](C)(C)C | 6.78% | –
63 | COc1ccc(-c2nc3ccc(C4=NNC(=O)CC4C)cc3[nH]2)cc1 (stereo not given) | 12.4% [at 42.5 µM] | –
64 | CC(C)(C)c1cc(O)c(C(C)(C)C)cc1O | 1.53% | –
65 | CC(C(=O)O)c1ccc(-c2ccccc2)c(F)c1 (stereo not given) | -7.53% | –
66 | CC(O)COc1ccccc1 (stereo not given) | – | inactive
67 | CCCCCCCCCCCCOCCO | – | inactive
68 | NC(=S)N/N=C/c1cccnc1 | -0.506% [at 42.5 µM] | –
69 | CNC1(C)C2CCC(C2)C1(C)C (stereo not given) | -5.16% [at 42.5 µM] | –
70 | c1ccc(CC2=NCCN2)cc1 | 1.43% [at 42.5 µM] | –
71 | CCCCS(=O)(=O)N[C@@H](Cc1ccc(OCCCCC2CCNCC2)cc1)C(=O)O | -0.113% [at 42.5 µM] | –
72 | NC(N)=NC(N)=NCCc1ccccc1 | – | inactive
73 | O=C(Nc1ccc(C(=O)O)c(O)c1)c1ccccc1 | -4.01% [at 42.5 µM] | –
74 | c1ccc2sc(SN(C3CCCCC3)C3CCCCC3)nc2c1 | 5.45% | –
75 | Cc1c(OCC(F)(F)F)ccnc1CS(=O)c1nc2ccccc2[nH]1 (stereo not given) | – | inactive
76 | O=C(O)c1ccccc1-c1ccc(C(F)(F)F)cc1 | 8.02% [at 42.5 µM] | –
77 | CN1C(=O)CC(C)(c2ccccc2)C1=O (stereo not given) | -3.67% [at 42.5 µM] | –
78 | Cc1cc(-n2nc3ccc(Cl)cc3n2)c(O)c(C(C)(C)C)c1 | -6.57% [at 42.5 µM] | –
79 | COC(=O)CCCCC(=O)O | 1.17% | –
80 | CC/C=C\CCCCO | 2.67% | –
